The source made the active and inactive calls. Unless noted, the rule behind the calls is not given here.
Target: Dihydroorotate dehydrogenase (quinone), mitochondrial (Plasmodium falciparum (isolate 3D7)) (UniProt Q08210)
Assay: PfDHODH enzyme inhibitors, primary screen, biochemical, C-terminal His tag, absorbance 600 nm (AID 1175);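 note: recombinant parasite enzyme with a five histidine tag at its C terminus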
Details: DCIP absorbance 600 nm, higher = more signal, called active from +8 up or from −8 down
Note: test concentration not given here.

Sequence of Dihydroorotate dehydrogenase (quinone), mitochondrial (Plasmodium falciparum (isolate 3D7)) (Q08210 whole entry, looked up): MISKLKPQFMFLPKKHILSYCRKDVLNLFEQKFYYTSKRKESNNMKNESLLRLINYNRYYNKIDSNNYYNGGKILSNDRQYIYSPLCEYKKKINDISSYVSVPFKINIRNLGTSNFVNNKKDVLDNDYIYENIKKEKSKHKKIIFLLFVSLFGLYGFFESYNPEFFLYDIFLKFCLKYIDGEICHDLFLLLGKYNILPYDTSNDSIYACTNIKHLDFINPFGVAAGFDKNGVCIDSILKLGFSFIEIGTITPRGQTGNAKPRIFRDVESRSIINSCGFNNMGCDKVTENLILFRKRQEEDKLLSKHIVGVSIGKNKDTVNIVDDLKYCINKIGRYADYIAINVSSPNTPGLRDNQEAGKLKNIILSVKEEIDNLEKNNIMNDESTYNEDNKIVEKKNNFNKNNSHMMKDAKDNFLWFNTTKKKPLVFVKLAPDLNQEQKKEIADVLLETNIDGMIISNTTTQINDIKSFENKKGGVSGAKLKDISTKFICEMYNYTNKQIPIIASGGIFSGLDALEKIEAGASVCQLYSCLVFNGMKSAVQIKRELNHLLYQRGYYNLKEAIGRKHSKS

Composite z-score, inactive:
C=CCC(OC(C)=O)[C@@H]1[C@@H](N(Cc2cc3ccccc3o2)C(=O)Cc2ccc(OC)cc2)c2cc(OCCCO)ccc2N1C(=O)c1ccc2ccccc2n1 (stereo not given in full) 0.278
[N-]=[N+]=Nc1ccccc1[C@@H]1OC(c2ccc(OCCCO)cc2)=N[C@]1(Cc1ccccc1)C(=O)NCCN1CCOCC1 0.417
COc1ccc(C(=O)Nc2cccc(CN3C(=O)[C@]4(O[C@H](CC(=O)N5Cc6ccccc6C[C@H]5CO)[C@@H]([Si](C)(C)c5ccc(OC)cc5)[C@@H]4C)c4ccccc43)c2)cc1 -3.9
C=CCN1C(=O)[C@@]2(O[C@@H](CCn3cc([C@H](O)c4ccccc4)nn3)[C@H]([Si](C)(C)c3ccc(OC)cc3)[C@H]2C)c2cc(N3C(=O)c4cccc5cccc3c45)ccc21 -0.0217
CC(C)(C)N1CC=CC23O[C@@H]4/C=C\CCCOC(=O)C4[C@H]2C(=O)N(CCCCCO)[C@@H]3C1=O (stereo not given in full) -0.22
CN(C)CCCC[C@@H]1NC(=O)[C@@H]2C[C@H](C(=O)NCCCCCCNC(=O)CS)[C@H](c3ccc(O)cc3)N2C1=O -0.173
CC1CC/C=C\[C@H]2OC34C=CCN(CCN5CCOCC5)C(=O)[C@H]3N(CCCO)C(=O)[C@@H]4C2C(=O)O1 (stereo not given in full) 0.199
COc1ccccc1CN1C(=O)c2ccccc2[C@](Cc2ccccc2I)(C(=O)NCC(C)C)[C@@H]1c1ccc(CO)cc1 0.133
COCC(=C=CC[C@H](O)c1ccccc1OCCO)C[C@H](O)COCc1ccccc1 -2.21
O=C(NC1CC1)[C@@H]1c2ccccc2C(=O)N(Cc2ccc(OC(F)(F)F)cc2)[C@H]1c1ccc(CO)cc1 0.347
O=C1C2C=CC(C(O)c3c(F)cccc3Cl)N(Nc3ccc([N+](=O)[O-])cc3)C2C(=O)N1c1ccccc1 (stereo not given) 0.406
C[C@@H]1NC(=O)C([C@@H](C)OCc2ccccc2)NC(=O)[C@@]23C(=O)N[C@@H](Cc4ccccc4)C2[C@H](C)[C@@]2(C)O[C@H]2C3/C=C/C/C=C\CNC1=O (stereo not given in full) -0.0288
CC1CC/C=C\[C@H]2OC34C=CCN(c5ccc(Cl)cc5)C(=O)[C@H]3N(CCCCCCO)C(=O)[C@]4(C)C2C(=O)O1 (stereo not given in full) -1.1
CC1=C([C@H](O)CCc2ccccc2)[C@H](CO)n2c(=O)n(-c3ccccc3)c(=O)n2C1 -1.34
CCOC(=O)C[C@H]1[C@H](OC(=O)Cc2ccc3c(c2)OCO3)[C@@H](NC(=O)Cc2ccc(OC)cc2)c2cc(OCCCO)ccc2N1C(=O)Cc1ccc(OC)cc1 -1.72
COc1ccc(C(O)C2C=CC3C(=O)NC(=O)C3N2Nc2ccc(Cl)cc2Cl)c2ccccc12 (stereo not given) 0.167
C=C1C(=O)C=C2CN(C(=O)c3ccccc3)[C@@](Cc3ccc(OC)cc3)(C(=O)OC)[C@@H]12 0.046
COC(=O)[C@@]1(Cc2ccccc2)[C@H]2c3cc(C(=O)N(C)C)n(Cc4ccc(S(C)(=O)=O)cc4)c3C[C@H]2CN1C(=O)c1ccccc1 -0.316
CCCNC(=O)[C@@]1(c2ccc([N+](=O)[O-])cc2)CC(=O)N(C(C)C)[C@@H]1c1ccc(CO)cc1 0.0058

Tested on: not listed separately
Assay: P. aeruginosa biofilm formation inhibitors, primary screen, strain PAO1, LB-PBS medium, absorbance 600 nm (AID 1176)
Details: P. aeruginosa PAO1 growth/biofilm, A600, 12 h; higher = more signal

z-score, inactive:
COCCOC(=O)N1C(=O)[C@@]2(c3cc(C#Cc4ccc(OC)cc4)ccc31)[C@H](c1ccc(OCCO)cc1)N1[C@H](c3ccccc3)[C@H](c3ccccc3)OC(=O)[C@H]1[C@@H]2C(=O)NC[C@H](O)c1ccccc1 5.17
CC1CC/C=C\[C@H]2OC34C=CCN(Cc5ccccc5)C(=O)[C@H]3N(CCCCCCO)C(=O)[C@@H]4C2C(=O)O1 (stereo not given in full) -1.06
[N-]=[N+]=Nc1ccccc1[C@@H]1OC(c2ccc(OCCCO)cc2)=N[C@]1(CCS(=O)(=O)c1ccccc1)C(=O)NCC(O)CO (stereo not given in full) 0.317
COC(=O)[C@@]1(Cc2ccccc2)[C@H]2c3cc(C(=O)N(C)C)n(CCSC(=N)N)c3C[C@H]2CN1C(=O)c1ccccc1 -0.0424
CC(C)[Si](C#CCCc1ccccc1)(O[C@H](c1ccccc1)c1cn(Cc2ccccc2)nn1)C(C)C -0.206
O=C(NCc1ccc(F)cc1)[C@H]1C[C@H]2C(=O)N3CCC[C@H]3C(=O)N2[C@H]1c1ccc(O)cc1 2.39
COC(=O)[C@]1(Cc2ccccc2)N=C(c2ccc(OCCCO)cc2)O[C@@H]1c1ccccc1CN=[N+]=[N-] 1.84
CC(C)C[C@@H]1NC(=O)[C@@H]2C[C@H](C(=O)NCCCCCCNC(=O)CS)[C@H](c3cccc(OCCO)c3)N2C1=O 0.863
O=C1O[C@@H](c2ccccc2)[C@@H](c2ccccc2)N2[C@@H](c3ccc(OCCO)cc3)[C@]3(C(=O)Nc4ccc(C#CCCO)cc43)[C@@H](C(=O)O)[C@H]12 0.185
CCCC[C@H]1C[C@@H]1[C@@H]1N(C(C)=O)[C@H](c2cccc(OC)c2)CC12CC2 -0.499
C=C(COC)/C(=C/C[C@@H](OC(C)=O)c1ccccc1OCCO)c1cnc2ccccc2c1 -0.104
CN(C)CCCNC(=O)[C@@]1(C)c2ccccc2C(=O)N(Cc2ccc(OC(F)(F)F)cc2)[C@H]1c1ccc(CO)cc1 0.236
C=CC[C@]1(C(=O)NCC(O)CO)COC(c2ccc(OCCCO)cc2)=N1 (stereo not given in full) 2.29
C=CCC(OC(C)=O)[C@@H]1[C@@H](N(Cc2cccc3ccccc23)C(=O)c2ccc(-c3ccccc3)cc2)c2cc(OCCCO)ccc2N1C(=O)Cc1ccc2ccccc2c1 (stereo not given in full) 0.444
CCCCCC1=C2CNC(CC(C)C)(C(=O)OC)C=C2C(C)C1=O (stereo not given) 0.383
CN1C(=O)[C@@H]2[C@@H](CC(COc3ccccc3)=C3[C@@H](CCc4ccccc4)OB(O)C[C@@H]32)C1=O 0.2
COC(=O)[C@@]1(Cc2ccc(OC)cc2)[C@H]2c3cc(C(=O)N4CCCC4)n(Cc4ccc(C(F)(F)F)nc4)c3C[C@H]2CN1C(=O)c1ccccc1 1.08
C=CCC(OC(C)=O)[C@@H]1[C@@H](N(Cc2cc3ccccc3o2)C(=O)Cc2ccc(OC)cc2)c2cc(OCCCO)ccc2N1C(=O)c1ccc2ccccc2n1 (stereo not given in full) 0.268
[N-]=[N+]=Nc1ccccc1[C@@H]1OC(c2ccc(OCCCO)cc2)=N[C@]1(Cc1ccccc1)C(=O)NCCN1CCOCC1 -0.441
COc1ccc(C(=O)Nc2cccc(CN3C(=O)[C@]4(O[C@H](CC(=O)N5Cc6ccccc6C[C@H]5CO)[C@@H]([Si](C)(C)c5ccc(OC)cc5)[C@@H]4C)c4ccccc43)c2)cc1 0.425
C=CCN1C(=O)[C@@]2(O[C@@H](CCn3cc([C@H](O)c4ccccc4)nn3)[C@H]([Si](C)(C)c3ccc(OC)cc3)[C@H]2C)c2cc(N3C(=O)c4cccc5cccc3c45)ccc21 0.72
CC(C)(C)N1CC=CC23O[C@@H]4/C=C\CCCOC(=O)C4[C@H]2C(=O)N(CCCCCO)[C@@H]3C1=O (stereo not given in full) 0.481
CN(C)CCCC[C@@H]1NC(=O)[C@@H]2C[C@H](C(=O)NCCCCCCNC(=O)CS)[C@H](c3ccc(O)cc3)N2C1=O 0.767
CC1CC/C=C\[C@H]2OC34C=CCN(CCN5CCOCC5)C(=O)[C@H]3N(CCCO)C(=O)[C@@H]4C2C(=O)O1 (stereo not given in full) 0.233
COc1ccccc1CN1C(=O)c2ccccc2[C@](Cc2ccccc2I)(C(=O)NCC(C)C)[C@@H]1c1ccc(CO)cc1 0.251
COCC(=C=CC[C@H](O)c1ccccc1OCCO)C[C@H](O)COCc1ccccc1 -0.566
O=C(NC1CC1)[C@@H]1c2ccccc2C(=O)N(Cc2ccc(OC(F)(F)F)cc2)[C@H]1c1ccc(CO)cc1 -0.233
O=C1C2C=CC(C(O)c3c(F)cccc3Cl)N(Nc3ccc([N+](=O)[O-])cc3)C2C(=O)N1c1ccccc1 (stereo not given) 0.685
C[C@@H]1NC(=O)C([C@@H](C)OCc2ccccc2)NC(=O)[C@@]23C(=O)N[C@@H](Cc4ccccc4)C2[C@H](C)[C@@]2(C)O[C@H]2C3/C=C/C/C=C\CNC1=O (stereo not given in full) 0.625
CC1CC/C=C\[C@H]2OC34C=CCN(c5ccc(Cl)cc5)C(=O)[C@H]3N(CCCCCCO)C(=O)[C@]4(C)C2C(=O)O1 (stereo not given in full) -0.801
CC1=C([C@H](O)CCc2ccccc2)[C@H](CO)n2c(=O)n(-c3ccccc3)c(=O)n2C1 0.589
CCOC(=O)C[C@H]1[C@H](OC(=O)Cc2ccc3c(c2)OCO3)[C@@H](NC(=O)Cc2ccc(OC)cc2)c2cc(OCCCO)ccc2N1C(=O)Cc1ccc(OC)cc1 0.501
COc1ccc(C(O)C2C=CC3C(=O)NC(=O)C3N2Nc2ccc(Cl)cc2Cl)c2ccccc12 (stereo not given) 1.28
C=C1C(=O)C=C2CN(C(=O)c3ccccc3)[C@@](Cc3ccc(OC)cc3)(C(=O)OC)[C@@H]12 0.964
COC(=O)[C@@]1(Cc2ccccc2)[C@H]2c3cc(C(=O)N(C)C)n(Cc4ccc(S(C)(=O)=O)cc4)c3C[C@H]2CN1C(=O)c1ccccc1 1.47
CCCNC(=O)[C@@]1(c2ccc([N+](=O)[O-])cc2)CC(=O)N(C(C)C)[C@@H]1c1ccc(CO)cc1 0.373

— PubChem BioAssay
